Laboratory results from PubChem BioAssay (NCATS).
Inconclusive results are not listed. Values without a mark were called inactive. The source made the active and inactive calls. Calls follow the shape of the dose curve; as a rule, active = well fitted cell-killing curve with a large enough effect; inconclusive = small, poorly fitted or top-dose-only effect, or effect the other way; inactive = flat fitted curve, though single readings scatter.

These molecules were tested on Tov112D (assay: Primary qHTS to identify gynecologic anti-cancer compounds using libraries of approved drugs and bioactive compounds (AID 1345084; also: nearly all actives have a fitted effect of over 55% in size)). Details: Gynecologic cancer cell panel viability, ATPlite luminescence, 48 h; series mostly up to 57.5 µM.
In short: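 Five-point cytotoxicity, 48 h drug exposure at 37 C, 5% CO2, on cells seeded 16 h beforehand. ATP content read by ATPlite luminescence.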
% is scaled to controls: 0 for no effect and ±100 for the full control effect; potency is read from the fitted curve at half-maximal effect.

SMILES	Potency	activity change, negative = cytotoxicity
Cc1cc(Nc2ccc(NC(=O)c3ccc(Nc4ccnc5ccccc45)cc3)cc2)nc(N)n1	25.1 µM (active)	–
CC(=O)OC1C[C@]2(C)C(O)CC(C)=C[C@H](OC(=O)c3ccc(O)cc3)C2[C@]1(O)C(C)C (some centres not stated)	inactive	–
C=C(CO)C12OC1C1(C)C(=CC2=O)C(O)C(O)CC1C (configuration not stated)	inactive	–
COC1CC(O[C@H]2CC[C@@]3(C)C(CCC4C3[C@H](OC(C)=O)[C@@H](OC(=O)/C=C/c3ccccc3)[C@]3(C)C(C(C)=O)CC[C@]43O)C2)OC(C)C1OC1CC(OC)C(OC2CC(OC)C(OC3OC(C)C(OC4OC(CO)C(O)C(O)C4O)C(OC)C3O)C(C)O2)C(C)O1 (some centres not stated)	–	-0.487% [at 6.55 µM]
CC1(C)CC[C@]2(C(=O)O)[C@H](O)C[C@]3(C)C(=CCC4[C@@]5(C)CC[C@H](O[C@@H]6O[C@H](CO[C@@H]7OC[C@H](O)[C@H](O)[C@H]7O[C@@H]7OC[C@@H](O)[C@H](O)[C@H]7O)[C@@H](O)[C@H](O)[C@H]6O[C@@H]6O[C@H](CO)[C@@H](O)[C@H](O)[C@H]6O)C(C)(C)C5CC[C@]43C)[C@@H]2C1 (some centres not stated)	–	1.64% [at 11.6 µM]
C/C=C1\[C@H](OC2OC(COC3OC(CO)C(O)C(O)C3O)C(O)C(O)C2O)OC=C(C(=O)OC)[C@H]1CC(=O)OCCc1ccc(O)cc1 (some centres not stated)	inactive	–
CC1(C)CC[C@]2(C(=O)OC3OC(CO)C(O)C(O)C3O)CC[C@]3(C)C(=CCC4[C@@]5(C)CC[C@H](OC6OC(C(=O)O)C(O)C(OC7OC(CO)C(O)C(O)C7O)C6O)C(C)(C)C5CC[C@]43C)C2C1 (some centres not stated)	–	6.25% [at 11.6 µM]
